# Source: PubChem BioAssay
# Avidin bead fluor: avidin bead compound fluorescence profile; Avidin beads, compound fluorescence 488/530 nm, flow cytometry; active compounds read high; fluorescence (KMESF) at 10 µM; hit rate 0.38% among 220,000; in the data active means fluorescence above about 47
# RGS4-Gao reg: human RGS4-Galphao interaction regulation; P09471; Multiplexed bead flow cytometry, RGS4-Galphao binding; actives lie on both sides; binding response (% of control), % at 10 µM; hit rate 0.33% among 220,000; in the data active means binding response below about 49% or above about 150%; inactive means in between;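 further: fluorescent Galphao activated with aluminum fluoride binding bead-coupled RGS4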
# RGS7-Gao reg: regulators of human RGS7-Galphao interaction. binding response (% of control), % at 10 µM. hit rate 0.35% among 220,000. Multiplexed bead flow cytometry, RGS7-Galphao binding; actives lie on both sides. P09471; in the data active means binding response below about 49% or above about 150%;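 further: fluorescent Galphao held in activated GDP-AlF4 state binding bead-coupled RGS7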
# RGS16-Gao HTS: modulates binding between human RGS16 and Galphao. hit rate 0.38% among 220,000. O15492+P09471. AID 1441. bead-based flow cytometry RGS16-Galphao binding, fluorescence; actives lie on both sides. binding response (% of control), % at 10 µM; call rule not given here;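 further: Galphao activated by GDP with aluminum fluoride before binding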
# Target sequence (O15492 whole entry, looked up): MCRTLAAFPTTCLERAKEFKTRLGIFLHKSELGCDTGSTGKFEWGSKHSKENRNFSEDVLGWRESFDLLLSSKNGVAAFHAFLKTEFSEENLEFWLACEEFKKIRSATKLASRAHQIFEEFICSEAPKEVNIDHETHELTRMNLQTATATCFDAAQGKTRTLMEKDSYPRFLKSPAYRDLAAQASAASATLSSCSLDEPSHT
# Target sequence (P09471 whole entry, looked up): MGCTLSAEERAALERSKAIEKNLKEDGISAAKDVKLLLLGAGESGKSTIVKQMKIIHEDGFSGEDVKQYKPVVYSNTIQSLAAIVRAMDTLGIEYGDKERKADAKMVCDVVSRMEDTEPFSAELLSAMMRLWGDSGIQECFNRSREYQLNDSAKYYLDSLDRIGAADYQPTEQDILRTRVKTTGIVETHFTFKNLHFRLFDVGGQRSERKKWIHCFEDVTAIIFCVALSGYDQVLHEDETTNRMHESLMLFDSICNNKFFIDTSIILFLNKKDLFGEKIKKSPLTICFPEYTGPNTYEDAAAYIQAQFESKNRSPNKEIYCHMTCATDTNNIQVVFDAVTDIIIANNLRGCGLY
# GSH fluor: compound fluoresces at 488/530 nm on GSH beads. GSH beads flow cytometry, compound fluorescence 488/530 nm; active compounds read high. fluorescence (KMESF) at 10 µM. hit rate 0.25% among 190,000; in the data active means fluorescence above about 89;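 further: glutathione beads carrying GST-tagged Bcl family fusion proteins plus one bare bead set; values are compound well signal with DMSO vehicle wells as background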
# RGS8-Gao reg: modulates binding of RGS8 to human Galphao | P09471 | multiplexed bead flow cytometry; actives lie on both sides | response (percent of control binding), % at 10 µM | hit rate 0.34% among 220,000; in the data active means response below about 60% or above about 140%; inactive means in between;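 further: Galphao activated as the GDP aluminium fluoride complex binding bead-coupled RGS8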
# Starred values were filed as active, the others as inactive; ? = inconclusive; . = not tested or not shown; + = active, no number; [ ] = another dose, or the depositor's remark. In the library only some 1.2% were active in any assay of this set; here they are far more common.
SMILES,Avidin bead fluor,RGS4-Gao reg,RGS7-Gao reg,RGS16-Gao HTS,GSH fluor,RGS8-Gao reg
COc1ccc(OC)c(/C(O)=C/C(=O)C(=O)Nc2cc(C)cc(C)c2)c1,15,97,97,101,35,100
CCOC(=O)c1ccccc1NC(=O)Cn1cnc2c1c(=O)n(C)c(=O)n2C,-3,-24*,-8.2*,-15*,11,7.8*
Cc1n[nH]c(C)c1CCC(=O)N/N=C/c1c[nH]c2ccccc12,9,104,?,102,.,103
Cc1ccc(S(=O)(=O)NC(=O)NCc2ccccn2)cc1,8,104,99,103,256*,102
Cc1ccc(CNC(=O)CSc2nc3ccsc3c(=O)n2NC(=O)c2ccccc2)cc1,5,99,96,100,13,98
Cc1noc(C)c1COC(=O)CCCc1c[nH]c2ccccc12,6,82,84,90,258*,94
CCC1(C)NC(=O)N(CC(=O)Nc2sc3c(c2C(N)=O)CCC3)C1=O (stereo not given),3,83,77,1,222*,86
COc1ccc(S(=O)(=O)N2CCN(C(=O)COc3ccc4c(C)cc(=O)oc4c3)CC2)cc1,10,105,101,100,11,103
O=C(N/N=C/c1ccc(-c2ccc(S(=O)(=O)Nc3ncccn3)cc2)o1)c1cc2ccccc2cc1O,50*,112,102,101,28,100
O=C(COC(=O)CCc1nc2ccccc2c(=O)[nH]1)Nc1ccc(Cl)cn1,49*,126,?,93,.,91
CC(C)(C)CN1C(=O)C(=O)NC[C@H]1Cc1ccc(O)cc1,8,110,?,106,.,106
Cc1cccc(N2CN(Cc3cccnc3)CNC2=S)c1,5,99,98,105,9,104
CC1CCN(C(c2ccc(N(C)C)cc2)c2nnnn2Cc2ccc(F)cc2)CC1 (stereo not given),7,103,99,102,251*,106
C=C(C)CC(Nc1ccc(OC)cc1)c1ccco1 (stereo not given),9,100,102,100,11,101
Cc1ccc(C(=O)NCC(=O)Nc2cccc(C(F)(F)F)c2)cc1,21,98,98,101,14,100
NC(=O)NC(Cc1ccccc1)C(=O)Nc1ccc(S(N)(=O)=O)cc1 (stereo not given),7,99,103,103,253*,101
O=C1CCCCCN1Cc1nnc(SCc2nc3ccccc3s2)n1-c1ccccn1,8,103,106,108,257*,101
CCCCC(=O)Nc1cccc(NC(=O)c2ccc(Br)cc2)c1,49*,101,137,109,14,102
COC(=O)c1sc(NC(=O)C2CCCO2)c(C(=O)OC)c1C (stereo not given),7,99,99,83,32,97
CCc1ccccc1NC(=O)Cn1cccc1C1=NC(c2ccccc2)CO1 (stereo not given),51*,106,127,110,21,102
Cc1nc(Sc2ccccc2)c(C#N)c(C)c1[N+](=O)[O-],3,89,?,85,.,92
COc1ccc([N+](=O)[O-])cc1-n1cnnn1,10,102,98,102,10,101
O=C1CSC(c2cccnc2)N1CCc1ccccn1 (stereo not given),6,101,?,100,.,97
CC[C@H](CO)NCCN[C@H](CC)CO,12,98,100,93,22,96
CCCCSCc1ccc(C(=O)O)o1,5,90,91,103,131*,100
O=C(CSc1nc2ccccc2c(=O)n1-c1ccccc1)NCc1ccc2c(c1)OCO2,22,102,103,99,12,97
Cc1cccc(CN2CCN(Cc3nc4c(s3)CCCC4)CC2CCO)n1 (stereo not given),6,104,99,100,18,104
COCCNC(=O)C1c2ccccc2C(=O)N(CCOC)C1c1ccc(F)cc1 (stereo not given),48*,100,104,103,26,101
C=CCNC(=O)CCCCCNS(=O)(=O)c1ccc(OC)cc1,10,113,115,117,14,107
O=C1NC(c2cccs2)Nc2sc3c(c21)CCCC3 (stereo not given),11,84,92,83,50,97
